Experimental data from PubChem BioAssay AID1159580 (chemical genetic matrix, 2015).
Values joined by “and” are separate entries in the source; they are usually repeats but may differ in a detail not shown here. Equal entries are not always repeated. Among all 5,500 compounds or so, about 2,000 (36%) were called active. Not shown: some 18% with an inconclusive outcome. Rule as the data show it: active = normalized growth mostly below about 0.91 (no sharp cut-off); inconclusive = no clear call, values can overlap the other calls; inactive = mostly above about 0.92. The list shows a part of the results.

Assay: chemical genetic growth profiling, strain panel (AID 1159580);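 also: tested at 20 µM; growth read once vehicle control cultures reached saturation at 30 °C; 1 = growth at the plate median or of vehicle wells; lower values mean less growth of the strain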
Settings: S. cerevisiae deletion strains, growth OD

Measured: normalized growth

C[C@]12CCC(=O)C=C1C=CC1C2CC[C@@]2(C)C1CC[C@@]21CCC(=O)O1 (stereo partly specified)
active: locus YDL101C, strain DUN1, hits give low values 0.877 | locus YDL192W, strain arf1, hits give low values 0.866 | locus YDR137W, strain rgp1, hits give low values 0.75 | locus YDR162C, strain NBP2, hits give low values 0.584 | locus YDR392W, strain spt3, hits give low values 0.662 | locus YDR502C, strain sam2, hits give low values 0.914 | locus YGL086W, strain mad1, hits give low values 0.917 | locus YKR001C, strain vps1, hits give low values 0.788 | locus YLR039C, strain RIC1, hits give low values 0.588 | locus YLR262C, strain YPT6 (second series), hits give low values 0.792 | locus YLR262C, strain YPT6, hits give low values 0.525 | locus YLR342W, strain FKS1 (second series), hits give low values 0.785 | locus YLR418C, strain cdc73, hits give low values 0.702 | locus YMR307W, strain GAS1, hits give low values 0.597 | locus YNL307C, strain MCK1, hits give low values 0.831 | locus YNR052C, strain pop2, hits give low values 0.906 | locus YOR184W, strain ser1, hits give low values 0.724 | locus YOR270C, strain vph1, hits give low values 0.771 | locus YPR163C, strain tif3, hits give low values 0.867
inactive: locus YAL013W, strain DEP1, hits give low values 0.956 | locus YAL021C, strain ccr4, hits give low values 0.971 | locus YAL026C, strain drs2, hits give low values 0.97 | locus YAL030W, strain snc1, hits give low values 0.974 | locus YBL061C, strain skt5, hits give low values 0.977 | locus YBR009C, strain hhf1, hits give low values 0.962 | locus YBR021W, strain FUR4, hits give low values 1 | locus YBR023C, strain chs3, hits give low values 0.979 | locus YBR171W, strain sec66, hits give low values 0.966 | locus YBR229C, strain ROT2, hits give low values 0.979 | locus YBR231C, strain swc5, hits give low values 0.989 | locus YBR279W, strain paf1, hits give low values 0.983 | locus YCL011C, strain gbp2, hits give low values 0.968 | locus YCL016C, strain dcc1, hits give low values 0.976 | locus YCL029C, strain bik1, hits give low values 0.949 | locus YCL061C, strain MRC1, hits give low values 0.954 | locus YCL069W, strain vba3, hits give low values 0.974 | locus YCR088W, strain abp1, hits give low values 0.974 | locus YDL005C, strain med2, hits give low values 0.98 | locus YDL035C, strain GPR1, hits give low values 0.962 | locus YDL040C, strain nat1, hits give low values 0.977 | locus YDL074C, strain BRE1, hits give low values 0.872 | locus YDL185W, strain tfp1, hits give low values 0.967 | locus YDR001C, strain nth1, hits give low values 0.952 | locus YDR069C, strain doa4, hits give low values 0.984 | locus YDR101C, strain arx1, hits give low values 0.955 | locus YDR150W, strain NUM1, hits give low values 0.985 | locus YDR159W, strain sac3, hits give low values 0.901 | locus YDR195W, strain ref2 1.12 | locus YDR297W, strain sur2, hits give low values 0.981 | locus YDR318W, strain mcm21, hits give low values 0.956 | locus YDR334W, strain swr1, hits give low values 0.977 | locus YDR335W, strain msn5, hits give low values 0.976 | locus YDR388W, hits give low values 0.969 | locus YEL003W, strain gim4, hits give low values 0.962 | locus YEL037C, strain rad23, hits give low values 0.971 | locus YEL061C, strain CIN8 (second series), hits give low values 0.967 | locus YEL061C, strain CIN8, hits give low values 0.978 | locus YER015W, strain faa2, hits give low values 0.979 | locus YER016W, strain bim1, hits give low values 0.975 | locus YER110C, hits give low values 0.965 | locus YER111C, strain swi4, hits give low values 0.962 | locus YER155C, strain BEM2 (second series), hits give low values 0.988 | locus YER155C, strain BEM2, hits give low values 0.996 | locus YER167W, strain BCK2, hits give low values 0.956 | locus YFR010W, strain ubp6, hits give low values 0.986 | locus YGL078C, strain dbp3, hits give low values 0.985 | locus YGL167C, strain pmr1, hits give low values 0.968 | locus YGL173C, strain kem1, hits give low values 0.953 | locus YGL227W, strain vid30, hits give low values 0.988 | locus YGL240W, strain doc1, hits give low values 0.992 | locus YGL248W, strain PDE1, hits give low values 0.919 | locus YGL253W, strain hxk2, hits give low values 0.947 | locus YGR135W, strain pre9, hits give low values 0.936 | locus YGR252W, strain gcn5, hits give low values 0.969 | locus YHR013C, strain ard1, hits give low values 0.901 | locus YHR027C, strain rpn1, hits give low values 0.982 | locus YHR030C, strain SLT2, hits give low values 0.948 and 0.967 | locus YHR079C, strain IRE1 (second series), hits give low values 0.971 | locus YHR079C, strain IRE1, hits give low values 0.98 | locus YHR094C, strain hxt1, hits give low values 0.974 | locus YHR129C, strain ARP1, hits give low values 0.939 | locus YHR142W, strain chs7, hits give low values 0.922 | locus YHR200W, strain rpn10, hits give low values 0.984 | locus YIL066C, strain RNR3, hits give low values 0.95 | locus YIL073C, strain SPO22, hits give low values 0.948 | locus YIL125W, strain kgd1, hits give low values 0.979 | locus YIR030C, strain dcg1, hits give low values 0.979 | locus YJL092W, strain hpr5, hits give low values 0.963 | locus YJL095W, strain BCK1 (second series), hits give low values 0.984 | locus YJL095W, strain BCK1, hits give low values 0.807 and 0.975 | locus YJL115W, strain asf1, hits give low values 0.971 | locus YJL129C, strain trk1, hits give low values 0.95 | locus YJL134W, strain LCB3, hits give low values 0.982 | locus YJL154C, strain vps35, hits give low values 0.979 | locus YJL164C, strain tpk1, hits give low values 0.946 | locus YJL166W, strain qcr8, hits give low values 0.993 | locus YJL168C, strain set2, hits give low values 0.969 | locus YJL187C, strain SWE1 (second series), hits give low values 0.931 | locus YJL187C, strain SWE1, hits give low values 0.973 | locus YJR043C, strain POL32, hits give low values 1.06 | locus YJR066W, strain TOR1, hits give low values 0.951 | locus YKL009W, strain mrt4, hits give low values 0.948 | locus YKL068W, hits give low values 0.966 | locus YKL085W, strain MDH1 (second series), hits give low values 0.971 | locus YKL085W, strain MDH1, hits give low values 0.971 | locus YKL160W, strain elf1, hits give low values 0.982 | locus YKR026C, strain gcn3, hits give low values 0.98 | locus YKR091W, strain srl3, hits give low values 0.969 | locus YLL001W, strain dnm1, hits give low values 0.983 | locus YLL026W, hits give low values 0.989 | locus YLL041C, strain sdh2, hits give low values 0.983 | locus YLR027C, strain aat2, hits give low values 0.994 | locus YLR058C, strain SHM2, hits give low values 0.959 | locus YLR102C, strain apc9, hits give low values 0.973 | locus YLR113W, strain HOG1, hits give low values 0.934 | locus YLR221C, strain rsa3, hits give low values 0.956 | locus YLR258W, strain gsy2, hits give low values 0.964 | locus YLR268W, strain sec22, hits give low values 0.914 | locus YLR320W, strain mms22, hits give low values 0.9 | locus YLR330W, strain CHS5, hits give low values 0.938 | locus YLR342W, strain FKS1, hits give low values 0.961 | locus YLR357W, strain rsc2, hits give low values 1.01 | locus YLR370C, strain arc18, hits give low values 0.969 | locus YLR371W, strain rom2, hits give low values 0.975 | locus YLR384C, strain iki3, hits give low values 0.993 | locus YML016C, strain PPZ1, hits give low values 0.973 | locus YML032C, strain rad52, hits give low values 0.971 | locus YML120C, strain ndi1, hits give low values 0.971 | locus YML124C, strain tub3, hits give low values 0.986 | locus YMR058W, strain fet3, hits give low values 0.964 | locus YMR078C, strain ctf18, hits give low values 0.973 | locus YMR125W, strain sto1, hits give low values 0.985 | locus YMR129W, hits give low values 0.973 | locus YMR205C, strain PFK2, hits give low values 0.938 | locus YMR223W, strain ubp8, hits give low values 0.941 | locus YMR231W, strain pep5, hits give low values 0.99 | locus YNL067W, strain RPL9B, hits give low values 0.937 | locus YNL071W, strain lat1, hits give low values 0.927 | locus YNL128W, strain TEP1, hits give low values 0.965 | locus YNL153C, strain GIM3, hits give low values 0.953 | locus YNL183C, strain NPR1, hits give low values 0.928 | locus YNL209W, strain ssb2, hits give low values 0.985 | locus YNL233W, strain BNI4, hits give low values 0.923 | locus YNL248C, strain rpa49, hits give low values 0.912 | locus YNL250W, strain rad50, hits give low values 0.981 | locus YNL271C, strain bni1, hits give low values 0.968 | locus YNL298W, strain CLA4, hits give low values 0.955 | locus YNL322C, strain KRE1 (second series), hits give low values 0.991 | locus YNL322C, strain KRE1, hits give low values 0.997 | locus YNR049C, strain mso1, hits give low values 0.947 | locus YOL012C, strain htz1 0.991 | locus YOL147C, strain pex11, hits give low values 0.971 | locus YOR001W, strain rrp6, hits give low values 1 | locus YOR061W, strain CKA2, hits give low values 0.958 | locus YOR069W, strain VPS5, hits give low values 0.975 | locus YOR070C, strain gyp1, hits give low values 0.969 | locus YOR080W, strain dia2, hits give low values 0.979 | locus YOR083W, strain WHI5, hits give low values 0.975 | locus YOR106W, strain vam3, hits give low values 0.961 | locus YOR136W, strain idh2, hits give low values 0.963 | locus YOR144C, strain elg1, hits give low values 0.976 | locus YOR231W, strain MKK1, hits give low values 0.97 | locus YOR265W, strain rbl2, hits give low values 0.983 | locus YOR290C, strain snf2, hits give low values 0.947 | locus YOR316C, strain cot1, hits give low values 0.968 | locus YPL051W, strain arl3, hits give low values 0.969 | locus YPL055C, strain LGE1, hits give low values 0.909 | locus YPL078C, strain atp4, hits give low values 0.975 | locus YPL106C, strain sse1, hits give low values 0.994 | locus YPL240C, strain hsp82, hits give low values 0.998 | locus YPL241C, strain CIN2, hits give low values 0.991 | locus YPL256C, strain CLN2, hits give low values 0.946 | locus YPR119W, strain clb2, hits give low values 0.981 | locus YPR141C, strain kar3, hits give low values 0.947 | locus YPR167C, strain met16, hits give low values 0.967 | strain wtn01, hits give low values 0.902
